# IDH1 R132H inh: inhibitors of human mutant IDH1 R132H | IDH1-R132H enzyme, NADPH consumption, diaphorase/resazurin fluorescence | Potency, µM (highest dose often 76.6 µM), for inactives: top-dose activity change, negative = inhibition, actives largely listed as inhibitors | 390,000 tested, 0.093% active | AID 602179; also: nearly all actives have a fitted effect of over 65% in size
# Target sequence (O75874 whole entry R132H, stated change not applied): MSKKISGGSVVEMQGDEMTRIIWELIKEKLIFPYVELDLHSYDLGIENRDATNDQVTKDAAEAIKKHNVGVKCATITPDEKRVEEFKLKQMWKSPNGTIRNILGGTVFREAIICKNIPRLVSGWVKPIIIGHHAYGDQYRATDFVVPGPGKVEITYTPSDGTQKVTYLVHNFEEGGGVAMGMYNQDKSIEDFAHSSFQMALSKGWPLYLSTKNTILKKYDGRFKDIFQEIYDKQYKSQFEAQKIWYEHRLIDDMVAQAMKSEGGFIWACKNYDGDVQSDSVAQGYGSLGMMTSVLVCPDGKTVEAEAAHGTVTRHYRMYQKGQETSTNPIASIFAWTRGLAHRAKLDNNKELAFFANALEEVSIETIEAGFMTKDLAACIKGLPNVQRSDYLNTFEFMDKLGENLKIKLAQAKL
#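 IDH1-R132H (0.5 ug/mL dispensed) in pH 7.5 Tris buffer was preincubated 30 min with compound, then given a substrate mix of 0.016 mM NADPH and 2 mM alpha-KG for 80 min at room temperature; remaining NADPH was read by diaphorase/resazurin fluorescence.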
# TrxR1 substrate: substrates of rat thioredoxin reductase 1; O89049; purified TrxR1 substrate turnover, NADPH consumption readout; Potency, µM (series often up to 114 µM), without a hit: at the top dose activity change, negative = substrate turnover; 390,000 tested, 0.01% active; also: nearly all actives have a fitted effect of over 50% in size
#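 Rat TrxR1, dispensed at 90 nM, was prereduced with 400 uM NADPH (final) for 5 min at ~22 deg C, then incubated with compound 15 min before 400 uM selenite. A first-read NADPH fluorescence drop versus no-compound background flagged substrates.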
# GALK inhibitor: galactokinase (human) inhibition | P51570 | Purified GALK, Kinase-Glo residual ATP luminescence | Potency, µM (highest dose often 57.5 µM), without a hit: at the top dose activity change, negative = inhibition, hits mostly inhibitors | 270,000 tested, 0.007% active | AID 1868
#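 Galactose (100 uM) and ATP (35 uM) were turned over by 5 nM GALK for 1 h at RT. Kinase-Glo Plus then converted the remaining ATP into a luminescent signal.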
# rTrxR1 inhibitor: blocks rat thioredoxin reductase 1 | O89049 | recombinant rTrxR1, NADPH fluorescence consumption, selenite substrate | Potency, µM (series often up to 114 µM), for the others: at the top dose activity change, negative = inhibition, hits mostly inhibitors | 390,000 tested, 1% active; also: nearly all actives have a fitted effect of over 65% in size
#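 Rat TrxR1 (90 nM in the dispensed reagent) was pre-reduced with 400 uM NADPH for 5 min at room temperature, then incubated with compound for 15 min. After 400 uM selenite was added, NADPH fluorescence (Ex 340/Em 450 nm) was followed for 8 min.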
# Anesthetic bind: candidate novel general anesthetic via apoferritin binding | P02791 | apoferritin/1-aminoanthracene competitive binding, fluorescence | Potency, µM (series often up to 77.5 µM), for the others: at the top dose activity change, negative = displacement, hits mostly inhibitors | 350,000 tested, 0.074% active | AID 485281; also: nearly all actives have a fitted effect of over 20% in size
#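 Steps: apoferritin (10 uM) was premixed with half-saturated 1-AMA in PBS, compounds were pin-transferred, plates stood 10 min at room temperature, fluorescence was read at 380/535 nm, and curves were fitted with a Hill equation.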
# PKM2 act: activators of human pyruvate kinase M2; P14618; purified PKM2, Kinase-Glo ATP luminescence, activation; response scale: 0% is enzyme alone, no compound; Potency, µM (doses to about 57.5 µM), for the others: at the top dose activation, actives largely listed as activators; 260,000 tested, 0.34% active; also: nearly all actives have a fitted effect of over 55% in size
#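 Purified hPK-M2 (>95%) run at intermediate activity with 0.1 mM ADP and 0.5 mM PEP in 50 mM imidazole pH 7.2, KCl, MgCl2; 1 h room temperature. ATP formed read by Kinase-Glo luminescence; normalized to uninhibited and no-enzyme controls.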
# Starred values were filed as active, the others as inactive; ? = inconclusive; nt = not tested or not shown; [ ] = remark or other dose. Most compounds without a hit are left out; they make up all but 1.3% or so of the library. Calls follow the shape of the dose curve; as a rule, active = well fitted curve in the direction sought with a large enough effect; inconclusive = small, poorly fitted or top-dose-only effect, or another doubt; inactive = no such curve, though single readings can be large; an effect the other way counts as inactive or inconclusive. % is scaled to controls: 0 for no effect and ±100 for the full control effect; potency is read from the fitted curve at half-maximal effect.
SMILES,IDH1 R132H inh,TrxR1 substrate,GALK inhibitor,rTrxR1 inhibitor,Anesthetic bind,PKM2 act
O=C(CSc1nnc(-c2ccco2)c(-c2ccco2)n1)c1ccccc1,-5%,-11%,-2%,13µM*,-6%,-1%
CSc1cccc(NC(=O)/C=C/c2ccco2)c1,5%,-9%[57.1 µM],3%,14µM*,-12%,13%
COc1ccccc1/C=C/c1nc2ccccc2n1C(C)C,-6%,43%,nt,32%,45%,nt
Nc1ccc(O)cc1C(=O)OCC(=O)C12CC3CC(CC(C3)C1)C2,-1%,15%[57.1 µM],6%,4%[57.1 µM],32µM*,25%
Cc1ccc(S(=O)(=O)N=Nc2c(O)[nH]c3ccccc23)cc1,46µM*,-3%,0%,-12%,-13%,2%
Cc1ccc2[nH]c(CSc3nnc(NC(=O)COc4ccc(F)cc4)s3)cc(=O)c2c1,-20%,-1%[57.1 µM],nt,22%[57.1 µM],14%,nt
CC(C)(C)n1ncc2c(=O)n(Cc3cccc(Cl)c3Cl)cnc21,nt,-6%,nt,3%,nt,nt
COCCNC(=O)c1noc2c1CCc1cc(OC)ccc1-2,3%,5%,2%,?,-12%,4%
Clc1ccc2c(NCc3ccco3)ncnc2c1,4%,-5%,0%,-2%[57.1 µM],-3%,8%
O=C(Cc1ccccc1)N1CCc2ccccc21,10%,7%,-1%,4%,8.9µM*,10%
O=C1NC(=S)S/C1=C/c1ccc(N2CCOCC2)o1,?,-15%,2%,13µM*,-1%,-55%
Cc1nnc(SCc2nc3scc(-c4ccccc4)c3c(=O)[nH]2)s1,-3%,-2%,nt,12%,-3%,28µM*
COc1ccc(-c2oc3ccccc3c2C(=O)Oc2ccccc2)cc1,2%,203%[57.1 µM],nt,16µM*,25%,-3%
COc1ccccc1Nc1nc(N)nc(CN2CCOCC2)n1,-3%,9%,-1%,13%,-4%,2%
Cc1cc(C)n(C(C[N+](=O)[O-])c2ccc(Cl)cc2)n1 (configuration not stated),0%,4%,-5%,5.6µM*,?,-2%
COC(=O)C1=C(C)NC(=S)NC1c1ccc(-c2cc(Cl)ccc2Cl)o1 (configuration not stated),2%,3%,-1%,32µM*,-12%,0%
CCCn1c(NCc2cccc(OC)c2O)nc2ccccc21,1%,-10%,-2%,-5%[57.1 µM],-3%,25µM*
Cc1ccc(NC(=O)NCCOCCn2c(=O)oc3ccccc32)cc1C,-13%,-3%,nt,24%,-10%,nt
COCCN(C(=O)Cc1cccs1)C(C(=O)NCc1ccc(OC)cc1)c1ccc(C)cc1 (configuration not stated),4%,6%,1%,8%,-18%,3%
Cc1ccc2c(c1)CCCN2C(=O)c1cnn2c1NC(=C1CC1)C=C2C(F)F,nt,-6%,nt,4%,nt,nt
Cc1ccc2nc3c(nc2c1C)CCCC3,0%,13%[57.1 µM],3%,8%[57.1 µM],6%,nt
COc1ccc(NC(=O)Cn2ncc(Cl)c(Cl)c2=O)cc1S(=O)(=O)N1CCOCC1,6%,-3%,-2%,28µM*,-6%,-1%
O=S(=O)(NCC(c1ccco1)S(=O)(=O)c1cccs1)c1ccc(F)c(C(F)(F)F)c1 (configuration not stated),-1%,-3%[57.1 µM],nt,0.45µM*,-14%,nt
CCOC(=O)N1C(=O)[C@@](c2ccc(Cl)cc2)(C(C)C)N1C(=O)OCC,4%,6%,nt,?,0%,-1%
O=C(NC(=S)Nc1ccc(S(=O)(=O)N2CCCCC2)cc1)c1cccs1,-3%,-6%,nt,?,5%,-7%
CCOC(=O)c1c(S(=O)(=O)N2CCC(C(=O)Nc3cccc(C)n3)CC2)c(C)n(C)c1C,-5%,4%[57.1 µM],nt,16%[57.1 µM],-11%,nt
NC(=O)c1c(N)sc2c1CCCC2,-6%,4%,1%,50µM*,2%,2%
Cc1ccc(NC(=O)c2cc(S(=O)(=O)N3CCCC(C)C3)cn2C)c(Br)c1 (configuration not stated),0%,-6%[57.1 µM],nt,-6%[57.1 µM],-2%,nt

# Source: PubChem BioAssay
